From PubChem BioAssay (Tox21)
Inconclusive results are not listed. Activity calls are given as the source filed them. Unless noted, calls come from the whole dose curve; as a rule, active = well fitted curve in the direction sought with a large enough effect in the repeat runs; inconclusive = weak or mixed curves; inactive = no such curve, though single readings can be large; an effect the other way counts as inactive or inconclusive.

Key:
[1] = qHTS assay to identify small molecule agonists of the peroxisome proliferator-activated receptor delta (PPARd) signaling pathway - cell viability counter screen (AID 743211); note: nearly all actives have a fitted effect of over 55% in size
Summary of the method: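 In the same wells used for beta-lactamase reporter measurement, cytotoxicity is scored by CellTiter-Glo. HEK293H PPARd-bla cells receive compound for 17 h at 37C following a 5 h settling period.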

[2] = target: Peroxisome proliferator-activated receptor delta (Homo sapiens) (UniProt Q03181); assay: qHTS assay to identify small molecule agonists of the peroxisome proliferator-activated receptor delta (PPARd) signaling pathway (AID 743212; calls by dose curve;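 note: HEK293H cells with PPARd UAS beta-lactamase reporter GeneBLAzer system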)
Chain of Peroxisome proliferator-activated receptor delta (Homo sapiens) (Q03181 whole entry, looked up): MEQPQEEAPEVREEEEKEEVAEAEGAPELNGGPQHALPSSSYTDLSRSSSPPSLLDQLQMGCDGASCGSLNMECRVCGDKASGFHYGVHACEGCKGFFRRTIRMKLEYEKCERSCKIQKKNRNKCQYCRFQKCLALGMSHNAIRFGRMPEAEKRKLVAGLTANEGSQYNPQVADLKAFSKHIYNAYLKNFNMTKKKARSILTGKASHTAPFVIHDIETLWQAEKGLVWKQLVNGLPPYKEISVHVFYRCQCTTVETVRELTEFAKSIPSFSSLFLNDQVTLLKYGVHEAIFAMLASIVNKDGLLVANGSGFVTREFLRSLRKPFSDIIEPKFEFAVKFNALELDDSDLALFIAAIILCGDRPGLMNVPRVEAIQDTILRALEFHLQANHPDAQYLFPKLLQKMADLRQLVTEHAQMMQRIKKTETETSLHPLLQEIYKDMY
Summary of the method: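 Steps: seed PPARd-bla HEK293H cells; incubate 5 h, 37 C, 5% CO2; add compounds in DMSO; incubate, 37 C; add LiveBLAzer B/G FRET substrate; hold 2 h at room temperature; measure fluorescence.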

[3] = qHTS assay to identify small molecule antagonists of the peroxisome proliferator-activated receptor delta (PPARd) signaling pathway - cell viability counter screen (AID 743213); note: nearly all actives have a fitted effect of over 50% in size
Summary of the method: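 PPARd-bla HEK293H cells were treated with compounds plus agonist L165041 (300 nM final) for 17 h at 37 C. Viability was then read in the same wells by CellTiter-Glo luminescence after 30 min at room temperature.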

[4] = target: Peroxisome proliferator-activated receptor delta (Homo sapiens) (UniProt Q03181); assay: qHTS assay to identify small molecule antagonists of the peroxisome proliferator-activated receptor delta (PPARd) signaling pathway (AID 743215; active = well fitted inhibition curve with a large enough effect in the signal ratio in the repeat runs, not every such curve was filed as active; the % refers to the signal ratio;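 note: cells stimulated with agonist L165041 at 300 nM final during compound exposure; series mostly up to about 62 µM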)
Summary of the method: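 Here, a reporter line (HEK293H, beta-lactamase under a UAS) measures PPARd signaling. Compounds are tested against agonist L165041 at 300 nM final concentration over 17 h at 37 C, with fluorescence read after substrate.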

[5] = qHTS assay to identify small molecule agonists of the farnesoid-X-receptor (FXR) signaling pathway - cell viability counter screen (AID 743218); note: nearly all actives have a fitted effect of over 45% in size
Summary of the method: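 Quantitative HTS counter screen measuring ATP-based viability via CellTiter-Glo luminescence in HEK 293T cells carrying a UAS-driven beta-lactamase reporter, after 16 h compound exposure at 37 C.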

[6] = target: Bile acid receptor (Homo sapiens) (UniProt Q96RI1); assay: qHTS assay to identify small molecule agonists of the farnesoid-X-receptor (FXR) signaling pathway (AID 743220; active = well fitted activation curve with a large enough effect in the signal ratio in the repeat runs, not every such curve was filed as active; the % refers to the signal ratio)
Chain of Bile acid receptor (Homo sapiens) (Q96RI1 whole entry, looked up): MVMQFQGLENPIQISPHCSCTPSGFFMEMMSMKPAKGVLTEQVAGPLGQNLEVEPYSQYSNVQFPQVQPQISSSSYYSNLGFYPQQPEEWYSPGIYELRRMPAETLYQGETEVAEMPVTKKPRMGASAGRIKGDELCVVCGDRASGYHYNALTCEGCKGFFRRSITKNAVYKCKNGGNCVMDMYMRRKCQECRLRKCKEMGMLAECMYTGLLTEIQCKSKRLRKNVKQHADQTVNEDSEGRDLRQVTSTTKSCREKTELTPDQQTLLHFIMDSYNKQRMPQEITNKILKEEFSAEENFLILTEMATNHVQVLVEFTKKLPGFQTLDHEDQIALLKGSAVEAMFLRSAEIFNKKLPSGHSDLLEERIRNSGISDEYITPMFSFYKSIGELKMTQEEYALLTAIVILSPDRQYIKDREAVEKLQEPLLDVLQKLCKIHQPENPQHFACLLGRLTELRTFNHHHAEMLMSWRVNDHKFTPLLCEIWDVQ
Summary of the method: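 FXR-UAS-bla HEK 293T cells carrying a UAS-driven beta-lactamase reporter were plated for 5 h at 37C/5% CO2, then exposed to DMSO-dissolved Tox21 10K compounds for 16 h at 37C. A LiveBLAzer B/G FRET substrate was loaded for 2 h at room temperature before fluorescence reading.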

[7] = qHTS assay to identify small molecule antagonists of the farnesoid-X-receptor (FXR) signaling pathway - cell viability counter screen (AID 743221; active = well fitted cell-killing curve with a large enough effect in the repeat runs, not every such curve was filed as active; note: nearly all actives have a fitted effect of over 50% in size)
Summary of the method: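 Here viability was scored by luminescence after CellTiter-Glo addition to wells already read for beta-lactamase. Prior treatment: compound plus CDCA (50 uM final), 16 h, 37 C, HEK 293T FXR-bla cells.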

[8] = target: Vitamin D3 receptor (Homo sapiens) (UniProt P11473); assay: qHTS assay to identify small molecule agonists of the vitamin D receptor (VDR) signaling pathway (AID 743222; calls by dose curve)
Chain of Vitamin D3 receptor (Homo sapiens) (P11473 whole entry, looked up): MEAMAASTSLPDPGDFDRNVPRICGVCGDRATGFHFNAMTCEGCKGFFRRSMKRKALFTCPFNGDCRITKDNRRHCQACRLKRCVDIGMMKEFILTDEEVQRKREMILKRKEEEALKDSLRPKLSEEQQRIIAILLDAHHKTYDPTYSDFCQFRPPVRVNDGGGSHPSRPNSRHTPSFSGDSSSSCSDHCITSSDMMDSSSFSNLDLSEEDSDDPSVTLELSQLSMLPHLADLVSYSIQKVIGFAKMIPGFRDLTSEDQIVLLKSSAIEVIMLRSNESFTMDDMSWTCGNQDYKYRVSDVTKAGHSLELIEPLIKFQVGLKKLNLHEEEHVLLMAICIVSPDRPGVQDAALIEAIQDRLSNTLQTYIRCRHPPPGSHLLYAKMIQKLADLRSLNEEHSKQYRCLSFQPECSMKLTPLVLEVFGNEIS
Summary of the method: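 Tox21 cell reporter format: VDR-bla line, 16 h compound exposure in 5% CO2 at 37C, then fluorescence intensity after 2 h with LiveBLAzer B/G FRET substrate.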

[9] = target: Vitamin D3 receptor (Homo sapiens) (UniProt P11473); assay: qHTS assay to identify small molecule antagonists of the vitamin D receptor (VDR) signaling pathway (AID 743223; active = well fitted inhibition curve with a large enough effect in the signal ratio in the repeat runs, not every such curve was filed as active; the % refers to the signal ratio)
Summary of the method: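 Inhibition of agonist-driven VDR signalling is scored in VDR-bla cells: 3 nM final 1alpha,25-dihydroxyvitamin D3 plus compound, 16 h at 37C, then beta-lactamase detection by FRET substrate fluorescence after 2 h.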

[10] = qHTS assay to identify small molecule agonists of the vitamin D receptor (VDR) signaling pathway - cell viability counter screen (AID 743224); note: series mostly up to about 63 µM; nearly all actives have a fitted effect of over 50% in size
Summary of the method: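 CellTiter-Glo viability readout on VDR-bla cells, measured after 16 h of compound treatment at 37C in the same wells.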

[11] = qHTS assay to identify small molecule antagonists of the vitamin D receptor (VDR) signaling pathway - cell viability counter screen (AID 743225); note: nearly all actives have a fitted effect of over 50% in size
Summary of the method: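 Compounds were pinned onto VDR-bla HEK 293T cells together with 1-alpha,25-dihydroxyvitamin D3 at 3 nM final. After 16 h at 37C and 5% CO2 plus the reporter readout, cell viability was measured by CellTiter-Glo luminescence (30 min, room temperature).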

[12] = qHTS assay to identify small molecule agonists of the NFkB signaling pathway (AID 1159509; active = well fitted curve in the direction sought with a large enough effect in the signal ratio in the repeat runs, not every such curve was filed as active; the % refers to the signal ratio; note: series mostly up to about 61 µM)
Summary of the method: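 Beta-lactamase reporter assay run in quantitative high-throughput format on an NF-kB-responsive ME-180 line, with 5 hr compound treatment and a FRET-based blue/green fluorescence readout.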

[13] = qHTS assay to identify small molecule agonists of the NFkB signaling pathway - cell viability counter screen (AID 1159515; calls by dose curve; note: series mostly up to about 61 µM; nearly all actives have a fitted effect of over 55% in size)
Summary of the method: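 Tox21 library compounds were tested for cytotoxicity against NFkB-bla ME-180 cells during a 5 hr exposure at 37 C. CellTiter-Glo luminescence served as the viability read-out.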

[14] = qHTS assay to identify small molecule agonists of the endoplasmic reticulum stress response signaling pathway (AID 1159516; active = well fitted activation curve with a large enough effect in the signal ratio in the repeat runs, not every such curve was filed as active; the % refers to the signal ratio)
Summary of the method: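 Fluorescence at 460 and 530 nm (405 nm excitation) reports beta-lactamase from an ER stress response element in HeLa cells treated 5 hr at 37 C.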

[15] = qHTS assay to identify small molecule antagonists of the retinoid-related orphan receptor gamma (ROR-gamma) signaling pathway - cell viability counter screen (AID 1159520); note: nearly all actives have a fitted effect of over 50% in size
Summary of the method: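 Cytotoxicity was read from cellular ATP (CellTiter-Glo luminescence) after 16 hr at 37 C with 1 uM doxycycline induction. The inducer was added 2 hr after compound transfer to Tet-on ROR gamma CHO cells.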

[16] = target: Nuclear receptor ROR-gamma (Homo sapiens) (UniProt P51449); assay: qHTS assay to identify small molecule antagonists of the retinoid-related orphan receptor gamma (ROR-gamma) signaling pathway (AID 1159521)
Summary of the method: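 Test compounds were applied to Tet-on RORγ CHO cells 2 h ahead of doxycycline hyclate (1 uM final). Luciferase reporter activity was quantified by luminescence after 16 h at 37 C and 5% CO2.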

[17] = qHTS assay to identify small molecule agonists of the AP-1 signaling pathway - cell viability counter screen (AID 1159525; calls by dose curve; note: nearly all actives have a fitted effect of over 55% in size)
Summary of the method: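 Intracellular ATP by Cell Titer Glo luminescence (30 min, RT) in the same ME-180 AP-1-bla wells after the 5 h compound exposure at 37 °C. Normalised to tetra n-octyl ammonium bromide and DMSO controls.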

[18] = qHTS assay to identify small molecule agonists of the AP-1 signaling pathway (AID 1159526; calls by dose curve)
[19] = qHTS assay to identify small molecule agonists of the endoplasmic reticulum stress response signaling pathway - cell viability counter screen (AID 1159517; calls by dose curve)
Summary of the method: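 After overnight attachment, ESRE-bla HeLa cells were treated with Tox21 library compounds for 5 hr. CellTiter-Glo luminescence, read 30 min post-addition at room temperature, reported viability.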

Measured: Potency

CNC(=O)Oc1cccc2ccccc12
inactive: [1] | [2] | [3] | [4] | [5] | [6] | [7] | [8] | [9] | [10] | [11] | [12] | [13] | [14] | [15] | [16] | [17] | [18]

Nc1ccc(N)cc1
inactive: [1] | [3] | [5] | [6] | [7] | [8] | [9] | [10] | [11] | [12] | [13] | [14] | [19] | [15] | [17] | [18]

O=C(O)C(Br)Br
inactive: [3] | [5] | [6] | [7] | [8] | [9] | [10] | [11] | [12] | [13] | [14] | [19] | [15] | [17] | [18]

ClCCOCCCl
inactive: [2] | [3] | [5] | [6] | [7] | [10] | [11] | [12] | [13] | [14] | [19] | [15] | [17] | [18]

FC(F)(F)c1ccc(Cl)cc1
inactive: [2] | [3] | [5] | [6] | [7] | [8] | [9] | [10] | [11] | [12] | [13] | [14] | [19] | [15] | [17] | [18]

Cl[C@H]1OCCO[C@@H]1Cl
inactive: [2] | [3] | [5] | [6] | [7] | [10] | [11] | [12] | [13] | [14] | [19] | [15] | [17] | [18]

CN1C(=O)CCS(=O)(=O)C1c1ccc(Cl)cc1 (stereo not given)
inactive: [1] | [2] | [3] | [5] | [7] | [8] | [9] | [10] | [11] | [12] | [13] | [14] | [19] | [15] | [17] | [18]

O=C/C=C/c1ccccc1
inactive: [1] | [2] | [3] | [5] | [7] | [8] | [9] | [10] | [11] | [12] | [13] | [14] | [19] | [15] | [17] | [18]

CC12CC1(C)C(=O)N(c1cc(Cl)cc(Cl)c1)C2=O (stereo not given)
inactive: [2] | [3] | [5] | [7] | [8] | [9] | [10] | [11] | [12] | [13] | [14] | [19] | [15] | [17] | [18]

N#CN=C(N)N
inactive: [2] | [3] | [5] | [6] | [7] | [8] | [9] | [10] | [11] | [12] | [13] | [14] | [15] | [16] | [17] | [18]

O=C(O)c1cc(Oc2ccc(C(F)(F)F)cc2Cl)ccc1[N+](=O)[O-]
inactive: [3] | [5] | [7] | [10] | [11] | [12] | [13] | [14] | [19] | [15] | [16] | [17] | [18]

C=CC(=O)OCCCCCC(C)C
inactive: [1] | [2] | [3] | [4] | [5] | [6] | [7] | [8] | [9] | [10] | [11] | [12] | [13] | [14] | [15] | [16] | [17] | [18]

OCc1ccco1
inactive: [1] | [2] | [3] | [4] | [5] | [6] | [7] | [8] | [9] | [10] | [11] | [12] | [13] | [14] | [19] | [15] | [17] | [18]

Cc1cccc(N)c1C
inactive: [1] | [2] | [3] | [5] | [6] | [7] | [8] | [9] | [10] | [11] | [12] | [13] | [14] | [19] | [15] | [17] | [18]

CCOC(=O)CC(SP(=O)(OC)OC)C(=O)OCC (stereo not given)
inactive: [1] | [2] | [3] | [5] | [6] | [7] | [10] | [11] | [12] | [13] | [14] | [15] | [16] | [17] | [18]

CCOP(=S)(OCC)Oc1ccc([N+](=O)[O-])cc1
inactive: [1] | [2] | [3] | [5] | [7] | [10] | [11] | [12] | [13] | [14] | [19] | [15] | [17] | [18]

C=CCN=C=S
inactive: [1] | [2] | [3] | [4] | [5] | [6] | [7] | [8] | [9] | [10] | [11] | [12] | [13] | [14] | [15] | [16] | [17] | [18]

CC(=O)C1CCOC1=O (stereo not given)
inactive: [2] | [3] | [5] | [6] | [7] | [8] | [9] | [10] | [11] | [12] | [13] | [14] | [19] | [15] | [17] | [18]
